From PubChem
In the library only some 3.5% were active in any assay of this set; here they are far more common.
MITF inh: inhibitors of human MITF; inhibition, % at 2.6 µM; AlphaScreen MITF homodimerization, bead proximity signal; O75030; 650,000 compounds, 0.91% hits; AID 1259374; in the data active means inhibition above about 50%;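 further: 0% = vehicle wells with protein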
TEAD-YAP block: TEAD-YAP interaction inhibition; HEK-TIYL cells, TEAD-Gal4/YAP UAS-luciferase luminescence; inhibition, % at 9.12 µM; 640,000 compounds, 1.4% hits; AID 1259422; in the data active means inhibition above about 32%;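 further: 0% = median of test compound wells and 100% = reference inhibitor wells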
FBW7 act: activators of human E3 ligase FBW7; 650,000 compounds, 0.13% hits; AID 1259310; AlphaScreen FBW7–phospho-cyclin E peptide binding, activator screen; Q969H0; normalized activity (activation), % at 26.1 µM; in the data active means normalized activity above about 1.9%;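 further: purified mutant Fbw7 with reduced substrate affinity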
GPR151 activ: human GPR151 activation. Q8TDV0. PathHunter beta-arrestin GPR151 cells, luminescence. activation, % at 11.2 µM. 650,000 compounds, 1% hits. AID 1508602; in the data active means activation above about 4.9%;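 further: 0% = median of compound wells and 100% = cells with positive control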
Target sequence (Q8TDV0 whole entry, looked up): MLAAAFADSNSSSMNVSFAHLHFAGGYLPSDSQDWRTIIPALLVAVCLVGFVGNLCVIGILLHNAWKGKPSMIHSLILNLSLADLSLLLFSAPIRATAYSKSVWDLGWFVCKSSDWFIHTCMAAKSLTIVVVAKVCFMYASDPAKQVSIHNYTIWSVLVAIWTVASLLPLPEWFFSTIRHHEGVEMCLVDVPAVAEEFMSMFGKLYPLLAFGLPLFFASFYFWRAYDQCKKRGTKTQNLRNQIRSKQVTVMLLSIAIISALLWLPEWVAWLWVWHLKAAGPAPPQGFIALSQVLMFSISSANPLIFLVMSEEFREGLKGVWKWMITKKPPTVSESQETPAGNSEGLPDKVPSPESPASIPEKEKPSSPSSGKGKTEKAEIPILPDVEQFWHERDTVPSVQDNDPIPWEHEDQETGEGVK
Active calls of the source: *; . = no result given.

SMILES	MITF inh	TEAD-YAP block	FBW7 act	GPR151 activ
CC(C)(C)n1nc(Cc2cccc3ccccc23)c2c(N)ncnc21	-2	.	.	1
O=C(N/N=C/c1ccccc1O)C(=O)Nc1ccccn1	61*	-16	-2	0
Fc1ccccc1CNCCCn1ccnc1	-5	3	0	-1
CNC(=O)c1ccccc1Nc1cc(NC(=O)C(C)(C)c2ccccc2)ncc1C(F)(F)F	8	4	0	0
COc1ccc(NC(C)=O)c2ncccc12	20	-3	0	4
O=C(N/N=C(\C=N\O)c1ccccc1)c1ccco1	-3	-40	0	0
Cc1ccc(-c2nnc(SCC(=O)N3CCCCC3)o2)cc1C	1	-6	0	-1
C/C(=N\Nc1nc2ccccc2s1)c1ccc(O)cc1	12	-59	0	-1
COc1ccc(Nc2nc(-c3c(C)nc4ccccn34)cs2)cc1	0	62*	0	1
CCOc1cccc(/C=N/NC(=O)c2cc(-c3ccco3)[nH]n2)c1O	29	39*	-1	2
O=C(CSc1nc2[nH]ncc2c(=O)n1-c1ccccc1)Nc1ccc(Br)cc1	-5	17	0	0
Cc1ccc2oc(-c3ccc(NC(=O)c4ccccc4Cl)cc3O)nc2c1	22	1	1	-1
O=C(c1cccs1)N1CCCC(c2nc(-c3ccncc3)ncc2-c2ccccc2)C1 (stereo not drawn)	-6	51*	0	1
Cc1ccnc(N2CCC(C(=O)Nc3ccccc3Br)CC2)n1	22	9	2.1*	-1
CCOC(=O)c1ccc(Nc2c(-c3ccc(Cl)cc3)c(=O)c2=O)cc1	2	-7	0	0
CC1=C(C(=O)N2CCN(C(=O)c3ccco3)CC2)C2(CCC(C)CC2)OC1=O (stereo not drawn)	-14	6	0	2
Cc1ccc2oc(-c3cc(N)ccc3O)nc2c1	7	-35	0	-8
COc1cc(Nc2nc(SCC(=O)c3ccc(Br)cc3)nc3ccccc23)cc(OC)c1	-5	0	0	0
CCOc1ccc2nc(-c3ccc(N)cc3)sc2c1	5	35*	0	-1
COC(=O)C(=NNc1ccc2c(c1)OCCO2)C(=O)OC	-1	80*	1	-2
CC(=O)Nc1ccc(N=Cc2cccc([N+](=O)[O-])c2)cc1	-6	0	0	0
COc1ccc(C(=O)Nc2noc3ccccc23)c(OC)c1	-4	88*	0	-10
O=C(NCC1CCCO1)c1cnc(-c2ccccc2)nc1 (stereo not drawn)	-23	-12	0	0
O=C(CSc1cccc[n+]1[O-])Nc1ccccc1	-9	-10	0	1
COc1ccc(CC(=O)Nc2cc(-c3cn[nH]c3)ccn2)cc1	-7	92*	0	1
SMILES	MITF inh	TEAD-YAP block	FBW7 act	GPR151 activ
CCN(CC)C(=O)c1ccc(C(=O)c2ccccc2)o1	9	-34	0	3
CC(=O)NC(c1ccc2cccnc2c1O)c1cccc2ccccc12 (stereo not drawn)	46	82*	-2	0
COc1ccccc1N1CCN(Cc2cc(COC(C)C)c3cccnc3c2O)CC1	82*	35*	-1	1
Cc1[nH]n(-c2ccccc2)c(=O)c1/C=N/Nc1nnc(C)c(=O)[nH]1	101*	15	0	0
O=C1c2ccccc2C(=O)C1C1c2ccccc2Oc2ccccc21	1	-2	0	0
COc1ccc(N/C=C/C(=O)c2ccc(OC)c(OC)c2)cc1	-8	-6	0	1
COC(=O)c1ccc([C@@H]2Nc3ccc(C(C)=O)cc3[C@@H]3C=CC[C@@H]32)cc1	11	-29	0	-1
CC(C)CC(=O)Nc1ccc(Cl)c([N+](=O)[O-])c1	6	4	0	1
COc1cc(Nc2cc(C)nc(N3CCN(c4ccccn4)CC3)n2)cc(OC)c1OC	4	53*	0	3
COc1ccc(-c2cc(C(F)(F)F)n3nc(C(=O)N4CCN(c5cccc(Cl)c5)CC4)cc3n2)cc1	-2	-8	0	-1
CN(C)CCNc1nc(-c2ccccc2)nc2ccccc12	-2	-14	0	0
Cc1cc(C)n(-c2cc(N/N=C/c3ccccc3O)ncn2)n1	10	59*	-1	0
Fc1ccc(N2CCN(Cc3cccnc3)CC2)cc1	37	11	0	1
COc1ccccc1N1CCN(C(=S)NCCN2CCOCC2)CC1	8	66*	0	-1
CCC(Sc1nc2n[nH]c(C)c2c(=N)n1-c1cccc(Cl)c1)C(=O)N1CCCC1 (stereo not drawn)	27	49*	0	1
Oc1ccccc1/C=N\Nc1nc2ccccc2o1	22	52*	0	-3
COc1ccc(-c2nc(NCCO)c3ncn(-c4ccccc4)c3n2)cc1	4	61*	0	1
COc1ccc2c(c1)c(CC(=O)Nc1ccccn1)c(C)n2C(=O)c1ccc(Cl)cc1	0	37*	0	2
COc1ccccc1/C=C/C(=O)c1ccc(F)cc1	4	-45	0	0
CC(NC(=O)C1CC1)c1nnc2n1CCN(Cc1cccc(Oc3ccccc3)c1)CC2 (stereo not drawn)	-6	-2	0	-1
CC(=O)Nc1ccc(CN2CCc3c([nH]c4ccccc34)C2c2ccccn2)s1 (stereo not drawn)	3	34*	0	1
COc1ccc2cnn(-c3nc4ccccc4[nH]3)c(=O)c2c1OC	-5	43*	0	-4
COCCCNCCOCCOc1cccc(Br)c1	-2	-4	0	0
COc1ccc(-c2cc3nc(C)c(CCC(=O)O)c(C)n3n2)c(OC)c1	-8	39*	0	2
CCn1c2ccccc2n2c(=O)n(CC(=O)N(C)C3CCCCC3)nc12	-3	-8	0	1
C=CCN1C(=O)/C(=C/c2ccc(OC(C)=O)c(OCC)c2[N+](=O)[O-])SC1=S	21	37*	-1	0
COc1cc([N+](=O)[O-])c2ncccc2c1	70*	16	-2	-1
Cc1cccc(CSc2nsc(SCc3cccc(C)c3)c2C#N)c1	-10	-9	0	-1
O=C(N/N=C/c1ccccc1O)c1n[nH]c2c1CCCC2	4	33*	-2	-3
COc1ccc(/C=N\Nc2nc3ccccc3s2)cc1	-3	42*	0	-2
